Records with an inconclusive call do not appear. Entries that show only a call come without a potency. The source made the active and inactive calls. The call rests on the fitted dose curve; in most records, active means well fitted curve in the direction sought with a large enough effect; inconclusive means small, poorly fitted or top-dose-only effect, or another doubt; inactive means no such curve, though single readings can be large; an effect the other way counts as inactive or inconclusive. Where a SMILES comes first, the peptide text is derived from it. The star is where a group is joined. Cbz = O=C(OCc1ccccc1)*; CH2F = FC*
How the values were obtained:
[1] = P-glycoprotein substrates identified in KB-3-1 adenocarcinoma cell line, qHTS therapeutic library screen (AID 1346986); further: nearly all actives have a fitted effect of over 60% in size
In short: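 Cells seeded 500/well in DMEM/10% FCS; compounds pinned in dose-response; 72 h incubation; CellTiter-Glo added, 5 min, luminescence. KB-8-5-11 run ±tariquidar to test reversal of P-gp resistance.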

[2] = P-glycoprotein substrates identified in KB-8-5-11 adenocarcinoma cell line, qHTS therapeutic library screen (AID 1346987); further: nearly all actives have a fitted effect of over 65% in size; on activity change, negative = cytotoxicity: series mostly up to about 44 µM
In short: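 Steps: plate 500 KB-8-5-11 cells/well in DMEM + 10% FCS (colchicine removed); pin compounds in dose-response; incubate 72 h, 37 degree C, 5% CO2; add CellTiter-Glo, 5 min; read luminescence.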

[3] = system: Zika virus NS2B-NS3 protease (linked construct); assay: Primary screen NINDS Rhodamine qHTS for Zika virus inhibitors (AID 1347160); further: nearly all actives have a fitted effect of over 55% in size; further: potency means the concentration at half of the fitted maximal effect
In short: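 Purified linked NS2B-NS3 protease (NS2B hydrophilic domain joined to NS3 protease by flexible linker), 25 nM in 10 mM Tris-HCl pH 8.0, 0.01% Tween 20. Compounds titrated, 15 min preincubation at room temperature; 1.5 microM Rhodamine110 substrate, FITC fluorescence change over 15 min.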

[4] = system: Zika virus NS2B-NS3 protease (unlinked complex); assay: Primary screen GU Rhodamine qHTS for Zika virus inhibitors: Unlinked NS2B-NS3 protease assay (AID 1347159); further: nearly all actives have a fitted effect of over 60% in size
In short: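 Noncovalent NS2B hydrophilic domain–NS3 protease domain complex (25 nM) preincubated 15 min at room temperature with compounds (up to 114 microM) in 10 mM Tris-HCl pH 8.0, 0.01% Tween 20; 1.5 microM Rhodamine110 substrate added, fluorescence change over 15 min fitted to Hill equation.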

C=C1C(=O)OC[C@H]2C(C(=O)O)=CC3CC(C)(C)C[C@@]132 (stereo partly specified)
Potency [1]: inactive | Potency [2]: inactive | Potency [3]: inactive

CCC(C)C(C(=O)O)N1Cc2c(OCC=C(C)C)c(C)c(OC)c(C(=O)O)c2C1=O (stereo unspecified)
Potency [1]: inactive | Potency [2]: inactive | Potency [3]: inactive

C/C(=C\CCC1(C)C2CC3C(C2)C31C)C(=O)O (stereo unspecified)
Potency [1]: inactive | Potency [2]: inactive | Potency [3]: inactive

CC(CC(C)O[C@@H]1O[C@H](CO)[C@@H](O)[C@H](O)[C@H]1O)OC(=O)/C=C/c1ccc(O)cc1 (stereo partly specified)
Potency [1]: inactive | Potency [2]: inactive | Potency [3]: 12.6 µM (active)

O=C(Cn1c2ccccc2c2nc3n(c(=O)c21)CCS3)N1CCCC1
Potency [1]: inactive | Potency [2]: inactive | Potency [3]: inactive

O=C(/C=C/N1C[C@@H]2C[C@@H]1CN2c1ccccn1)c1ccccc1O
Potency [1]: inactive | Potency [2]: inactive | Potency [3]: inactive

CC(C/C=C/C(C)(C)O)C1CCC(C)(O)C(O)C1 (stereo unspecified)
Potency [1]: inactive | Potency [2]: inactive | Potency [3]: inactive

CC1(C)C2CC[C@]3(C)C(C(=O)C=C4[C@H]5C[C@@](C)(C(=O)O)CC[C@]5(C)CC[C@]43C)[C@@]2(C)CC[C@@H]1O (stereo partly specified)
Potency [1]: inactive | Potency [2]: inactive | Potency [3]: inactive

COc1cccc(OC)c1-c1nc(C(=O)N[C@@H](CC(C)C)C(=O)O)cn1-c1ccnc2cc(Cl)ccc12
Potency [1]: inactive | Potency [2]: inactive | Potency [3]: inactive

CC1CC(=O)[C@]2(O)C(C(=O)OCCc3ccc(O)cc3)=CO[C@@H](O[C@@H]3O[C@H](CO)[C@@H](O)[C@H](O)[C@H]3O)[C@H]12 (stereo partly specified)
Potency [1]: inactive | Potency [2]: inactive | Potency [3]: inactive

O=C(O)CC(CCc1ccccc1)OC1OC(CO)C(O)C(O)C1O (stereo unspecified)
Potency [1]: inactive | Potency [2]: inactive | Potency [3]: inactive

C/C=C(/C)C(=O)O[C@@H]1C[C@@H](OC(=O)/C(C)=C\C)[C@@]2(C)C3C(=O)C=C(C)C2C3C1(C)C
Potency [1]: inactive | Potency [2]: inactive | Potency [3]: inactive

CC1(C)CC[C@]2(C(=O)O[C@@H]3O[C@H](CO)[C@@H](O)[C@H](O)[C@H]3O)CC[C@]3(C)C(=CCC4[C@@]5(C)CC[C@H](O[C@@H]6O[C@H](C(=O)O)[C@@H](O)[C@H](O)[C@H]6OC6OC(CO)C(O)C(O)C6O)C(C)(C)C5CC[C@]43C)[C@@H]2C1 (stereo partly specified)
outcome [1]: inactive [at 9.29 µM] | outcome [2]: inactive [at 9.29 µM] | Potency [3]: inactive

CC(C)C1CCC(CO)=CC1/C=C(\CO)C(=O)OCC1(O)CCC(C(C)C)C2C=C(C(=O)O)COC(=O)C21 (stereo unspecified)
Potency [1]: inactive | Potency [2]: inactive | Potency [3]: inactive

CC1CC2(O)OC(=O)C3=C2C(CCC3)[C@@]12C[C@@H](c1ccoc1)OC2=O (stereo partly specified)
Potency [1]: inactive | Potency [2]: inactive | Potency [3]: inactive

COC(=O)[C@]1(Cc2ccc(O)c(CC=C(C)C)c2)OC(=O)C(O)=C1c1ccc(O)cc1
Potency [1]: inactive | Potency [2]: inactive | Potency [3]: inactive

CC[C@H](C)[C@H](NC(=O)[C@H](Cc1ccc(O)cc1)NC(=O)[C@@H](N)C(C)C)C(=O)N[C@@H](Cc1cnc[nH]1)C(=O)N1CCC[C@H]1C(=O)N[C@@H](Cc1ccccc1)C(=O)O
outcome [1]: inactive [at 5.11 µM] | activity change, negative = cytotoxicity [2]: 1.21% [at 5.11 µM] (inactive) | activity change, negative = inhibition [3]: 8.38% [at 4.91 µM] (inactive)

Cc1c(-c2ccc3c(c2)OCO3)oc2ccc(C(O)C(C)O)cc12 (stereo unspecified)
Potency [1]: inactive | Potency [2]: inactive | Potency [3]: inactive

COC(=O)CC[C@H](NC(=O)[C@H](CC(C)C)NC(=O)OCc1ccccc1)C(=O)N[C@@H](Cc1cnc[nH]1)C(=O)N[C@@H](CC(=O)OC)C(=O)CF (Cbz-LE(OMe)HD(OMe)-CH2F)
outcome [1]: inactive [at 9.29 µM] | activity change, negative = cytotoxicity [2]: 6.58% [at 9.29 µM] (inactive) | Potency [3]: inactive

COc1c2c(c(C)c3c1C(=O)OC3)OC1(C)CC(O)C34OC(OC)(CCC3(C)C1C2)OC4(C)CO (stereo unspecified)
Potency [1]: inactive | Potency [2]: inactive | Potency [3]: inactive

NC1(c2ccc(NC(=O)c3ccnc(-c4cc(C(=O)O)ccn4)c3)cc2)CC1
Potency [1]: inactive | Potency [2]: inactive | Potency [3]: inactive

C=C(C)[C@@H]1CC[C@]2(C)CC[C@]3(C)C(CCC4[C@@]5(C)CC[C@H](O)C(C)(C)C5CC[C@]43C)C12 (stereo partly specified)
Potency [1]: inactive | Potency [2]: inactive | Potency [3]: inactive

C=C1C(=O)OC2CC(COC(=O)C(C)C)=C(C(C)CCCOC(C)=O)[C@@H](OC(C)=O)C12 (stereo partly specified)
Potency [1]: inactive | Potency [2]: inactive | Potency [3]: inactive

CC1=C2C(=O)C=C(CO)C2[C@H]2OC(=O)[C@H](C)[C@@H]2[C@@H](OC(=O)Cc2ccc(O)cc2)C1 (stereo partly specified)
Potency [1]: inactive | Potency [2]: inactive | Potency [3]: inactive

CC(=O)/C=C/C1C(C)CC(O[C@@H]2O[C@H](CO)[C@@H](O)[C@H](O)[C@H]2O)CC1(C)C (stereo partly specified)
Potency [1]: inactive | Potency [2]: inactive | Potency [3]: inactive

CO[C@H]1c2cc(C(C)C)c(O)c(O)c2[C@@]23CCCC(C)(C)C2[C@@H]1OC3=O (stereo partly specified)
Potency [1]: inactive | Potency [2]: inactive | Potency [3]: inactive

C/C=C1/[C@H](O[C@@H]2O[C@H](CO)[C@@H](O)[C@H](O)[C@H]2O)OC=C2C(=O)O[C@@H]3C[C@@H](C(C)CO)[C@H](COC(=O)C[C@H]21)[C@H]3C (stereo partly specified)
Potency [1]: inactive | Potency [4]: inactive | Potency [3]: inactive

CC(CCO)CCC1C2(C)CCCC(C)(C)C2CC[C@@]1(C)O (stereo partly specified)
Potency [2]: inactive

C[C@@]1(C(=O)O)CCC[C@@]2(C)C3=CC[C@H]4C[C@@]3(CC[C@H]12)CC4(O)CO (stereo partly specified)
Potency [1]: inactive | Potency [4]: inactive | Potency [3]: inactive

CC1=C(CO)C2(C)CCCC(C)(C)C2C(O)C1O (stereo unspecified)
Potency [1]: inactive | Potency [4]: inactive | Potency [3]: inactive

O=C(O)C(Cc1ccccc1)NC(=O)C1CCCN1 (stereo not drawn) (H-Pro-Phe-OH; configuration not given here)
Potency [1]: inactive | Potency [4]: inactive | Potency [3]: inactive

C[C@H]1[C@H](C)CC[C@]2(C(=O)O)CC[C@]3(C)C(=CCC4[C@@]5(C)C[C@@H](O)[C@H](O)C(C)(C)C5CC[C@]43C)[C@H]12 (stereo partly specified)
Potency [2]: inactive

C=C1C(O)C(OC(=O)c2ccccc2)C2C(C)(C(=O)O)CCCC2(C)C1CC/C(C)=C\CO (stereo unspecified)
Potency [2]: inactive

CC(NC(=O)[C@H](Cc1ccccc1)NC(=O)OCc1ccccc1)C(=O)CF (stereo partly specified)
Potency [1]: inactive | Potency [4]: inactive | Potency [3]: inactive

C/C=C/C=C/C(O)=C1/C(=O)[C@]2(C)C(=O)[C@@](C)(O)[C@H]1[C@H]([C@@]1(C)OC(=O)C(C)=C1O)[C@H]2C(=O)CC/C=C/C
Potency [1]: inactive | Potency [2]: inactive | Potency [3]: inactive

Cc1[nH]c2ccccc2c1CC(=O)N[C@@H](Cc1ccccc1)C(=O)N(C)c1ccccc1
Potency [1]: inactive | Potency [4]: inactive | Potency [3]: inactive

CC(C)c1cc2c(c(O)c1O)[C@@]13CCCC(C)(C)C1[C@@H](O)[C@@H]2OC3=O (stereo partly specified)
Potency [2]: inactive

NC(Cc1c[nH]c2ccc(O)cc12)C(=O)O (stereo unspecified)
Potency [1]: inactive | Potency [4]: inactive | Potency [3]: inactive

From PubChem BioAssay (NCATS)
